The record followed here is PubChem BioAssay (NCI).

SMILES strings stand for the structures. The panel holds about 83,000 compounds, 20% with a hit somewhere; the sample as a whole holds those more often.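 Cell lines were cultured in 96-well plates, exposed to a single compound concentration, and assessed for percent growth 48 hours later.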 Unmarked numbers belong to inactive results. Active and inactive are the calls of the source. The calls were made as follows: active = growth percent below 10; inactive = the rest.

Test systems include SK-MEL-2 melanoma; EKVX NSCLC; SN12C renal; UO-31 renal; TK-10 renal; ACHN renal; CAKI-1 renal; A498 renal; CCRF-CEM leukemia; MOLT-4 leukemia; SR leukemia; RPMI-8226 leukemia; OVCAR-8 ovarian; OVCAR-5 ovarian; OVCAR-4 ovarian; SK-OV-3 ovarian; IGROV1 ovarian; OVCAR-3 ovarian; HS 578T breast; NCI/ADR-RES ovarian.
Common to all, as to assay: NCI-60 one-dose screen, 48 h (100 = growth as untreated, 0 = no growth, -100 = all killed)
Conditions in all cases: 10 µM unless noted

With `CS(=O)(=O)c1ccc(C(=O)N/N=C/c2cccc3ccccc23)cc1`, the growth with SK-MEL-2 melanoma was 47.7%; in the experiment on EKVX NSCLC it was 87.4%; in the experiment on SN12C renal, 87.4%; in the experiment with UO-31 renal, 78.5%; with TK-10 renal, 85.1%; in the experiment with ACHN renal, 98.5%. Further, the growth with CAKI-1 renal was 67.2%; in the experiment on A498 renal, 69.1%; with CCRF-CEM leukemia it was 77.6%; with MOLT-4 leukemia it was 46.8%; in the experiment with SR leukemia, 32.5%; with RPMI-8226 leukemia, 87.7%. Further, the growth was 83.9% in the experiment with OVCAR-8 ovarian; 109% in the experiment on OVCAR-5 ovarian; 113% in the experiment with OVCAR-4 ovarian; 78.1% with SK-OV-3 ovarian; 63.3% with IGROV1 ovarian; 67.8% with OVCAR-3 ovarian. In addition, the results for the growth in the experiment with HS 578T breast and in the experiment with NCI/ADR-RES ovarian were 85.1% and 73.5%, respectively.

On to `COc1cccc(C2C(C#N)=C(N)Oc3cc4c(cc32)OCO4)c1` (stereo not given), for which the growth with SK-MEL-2 melanoma is 64.7%; in the experiment on EKVX NSCLC, 47.9%; in the experiment with SN12C renal, 23.8%; with UO-31 renal, 39.3%; with TK-10 renal, 80%; in the experiment on ACHN renal, 29.3%. Besides, the growth in the experiment with CAKI-1 renal was 52.4%; in the experiment on A498 renal it was 1.43% (active); with CCRF-CEM leukemia it was 17.4%; in the experiment on MOLT-4 leukemia it was 19.4%; in the experiment on SR leukemia it was 17.8%; in the experiment with RPMI-8226 leukemia, 23.8%. The growth in the experiment on OVCAR-8 ovarian is 24.9%; with OVCAR-5 ovarian, 31.1%; with OVCAR-4 ovarian, 40.5%; with SK-OV-3 ovarian, 0.748% (active); with IGROV1 ovarian it was 21.6%; in the experiment on OVCAR-3 ovarian it was -38.6% (active). The growth was 27.8% with HS 578T breast and 5.77% (active) in the experiment on NCI/ADR-RES ovarian.

`CCOC(=O)C#Cc1c(C(=O)OCC)nnn1[C@@H]1O[C@H](COC(C)=O)[C@@H](OC(C)=O)[C@H]1OC(C)=O`: the growth was 95.8% with SK-MEL-2 melanoma; 103% in the experiment with EKVX NSCLC; 88.5% in the experiment with SN12C renal; 65% in the experiment with UO-31 renal; 62.3% in the experiment on TK-10 renal; 53.2% in the experiment with ACHN renal. Besides, the growth in the experiment with CAKI-1 renal was 4.56% (active); with A498 renal, 102%; in the experiment on CCRF-CEM leukemia, 48.3%; in the experiment on MOLT-4 leukemia it was 79.9%; in the experiment with SR leukemia, 22.8%; in the experiment on RPMI-8226 leukemia, 94.8%. For the same molecule, the growth is 94.1% with OVCAR-8 ovarian; 100% with OVCAR-5 ovarian; 104% in the experiment on OVCAR-4 ovarian; 109% in the experiment on SK-OV-3 ovarian; 91.5% with IGROV1 ovarian; 62.1% with OVCAR-3 ovarian. Besides, the growth with HS 578T breast is 96.2%; in the experiment with NCI/ADR-RES ovarian, 104%.

Take `Nc1ncnc2c1N=C(c1ccc3c(c1)OCO3)CC(c1ccc(Cl)cc1)N2` (stereo not given): the growth was 58.1% in the experiment with SK-MEL-2 melanoma; 71.1% in the experiment on EKVX NSCLC; 93.3% with SN12C renal; 55.8% with UO-31 renal; 99.7% in the experiment with TK-10 renal; 77.8% in the experiment on ACHN renal. Further, the growth was 74% in the experiment with CAKI-1 renal; 87% with A498 renal; -33.1% (active) in the experiment on CCRF-CEM leukemia; 69.4% with MOLT-4 leukemia; 41.3% with SR leukemia; 18.4% in the experiment on RPMI-8226 leukemia. Further, the growth was 89.8% with OVCAR-8 ovarian; 68.5% with OVCAR-5 ovarian; 77.7% with OVCAR-4 ovarian; 78.9% in the experiment with SK-OV-3 ovarian; 13% in the experiment with IGROV1 ovarian; 103% in the experiment on OVCAR-3 ovarian. Also, the growth in the experiment with HS 578T breast is 70.2%; in the experiment with NCI/ADR-RES ovarian, 60%.

Take `COc1ccccc1CNCCCN1C(=O)c2ccc3c4c(ccc(c24)C1=O)C(=O)N(CCCCNCCCN)C3=O`: the growth in the experiment on SK-MEL-2 melanoma is -46.1% (active); in the experiment with EKVX NSCLC, 48.1%; in the experiment with SN12C renal, -80.2% (active); with UO-31 renal it was 48.3%; in the experiment on TK-10 renal, 36.7%; in the experiment on ACHN renal it was 28.1%. Also, the growth in the experiment on CAKI-1 renal is 94.1%; in the experiment on A498 renal, 87.9%; with CCRF-CEM leukemia, 2.26% (active); with MOLT-4 leukemia, -21.7% (active); with SR leukemia it was 11.3%; in the experiment with RPMI-8226 leukemia, 10.6%. The growth was -16% (active) in the experiment on OVCAR-8 ovarian; 69.8% in the experiment on OVCAR-5 ovarian; -90.4% (active) with OVCAR-4 ovarian; 56.9% in the experiment with SK-OV-3 ovarian; -25% (active) with IGROV1 ovarian; -30.4% (active) in the experiment with OVCAR-3 ovarian. For the same molecule, the growth in the experiment with HS 578T breast is 31.5%; with NCI/ADR-RES ovarian, 72.6%.

As for `COc1cccc(-c2cc(-c3cccs3)c(C#N)c(=O)[nH]2)c1`, the growth in the experiment on SK-MEL-2 melanoma was 107%; in the experiment with EKVX NSCLC, 106%; with SN12C renal, 103%; with UO-31 renal, 89.4%; in the experiment on TK-10 renal, 122%; in the experiment on ACHN renal it was 102%. For the same molecule, the growth with CAKI-1 renal is 96.8%; in the experiment on A498 renal, 100%; in the experiment on CCRF-CEM leukemia it was 100%; in the experiment on MOLT-4 leukemia it was 107%; in the experiment with SR leukemia, 105%; in the experiment with RPMI-8226 leukemia, 98.3%. In addition, the growth in the experiment on OVCAR-8 ovarian is 100%; in the experiment with OVCAR-5 ovarian, 113%; in the experiment on OVCAR-4 ovarian, 104%; with SK-OV-3 ovarian it was 113%; in the experiment on IGROV1 ovarian, 108%; in the experiment with OVCAR-3 ovarian, 109%. Further, the growth is 96.4% in the experiment on HS 578T breast and 116% in the experiment on NCI/ADR-RES ovarian.

For the molecule `CCN(CC)CCCC(C)Nc1ccnc2ccc(Oc3ccccc3)cc12` (stereo not given), the growth is 112% with SK-MEL-2 melanoma; 85.5% in the experiment on EKVX NSCLC; 79.1% in the experiment with SN12C renal; 68.5% with UO-31 renal; 93.5% in the experiment on TK-10 renal; 67.1% in the experiment on ACHN renal. Further, the growth in the experiment on CAKI-1 renal is 79%; with A498 renal it was 48.4%; in the experiment on CCRF-CEM leukemia, 72.5%; in the experiment with MOLT-4 leukemia, 62.6%; in the experiment with SR leukemia it was 14.6%; with RPMI-8226 leukemia, 76.7%. In addition, the growth is 76.7% with OVCAR-8 ovarian; 88.6% in the experiment with OVCAR-5 ovarian; 66.6% with OVCAR-4 ovarian; 114% in the experiment on SK-OV-3 ovarian; 77% with IGROV1 ovarian; 76.8% in the experiment on OVCAR-3 ovarian. Moreover, the growth with HS 578T breast is 82%; with NCI/ADR-RES ovarian, 92.8%.

Turning to `CCOC(=O)c1ccc2c(c1)nc(-c1ccc(Cl)cc1)n2-c1cc(C(C)(C)C)[nH]n1`, the growth is 38.7% in the experiment with SK-MEL-2 melanoma; 47.6% in the experiment on EKVX NSCLC; 60.5% in the experiment on SN12C renal; 36.3% with UO-31 renal; 84.9% in the experiment with TK-10 renal; 35.8% in the experiment with ACHN renal. Moreover, the growth was 25.5% in the experiment on CAKI-1 renal; 45.3% in the experiment with A498 renal; 22.3% with CCRF-CEM leukemia; 9.68% (active) in the experiment with MOLT-4 leukemia; -22.3% (active) in the experiment on SR leukemia; 75.6% in the experiment with RPMI-8226 leukemia. Also, the growth with OVCAR-8 ovarian was 70.1%; in the experiment on OVCAR-5 ovarian, 60.5%; in the experiment with OVCAR-4 ovarian, 63.5%; in the experiment on SK-OV-3 ovarian it was 18.9%; with IGROV1 ovarian, 42.3%; in the experiment on OVCAR-3 ovarian, 13.5%. The growth in the experiment on HS 578T breast is 53.9%; in the experiment with NCI/ADR-RES ovarian it was 4.4% (active).
